Screens deposited in PubChem BioAssay by National Center for Advancing Translational Sciences (NCATS).
Hits are enriched below; roughly 5.7% of the tested compounds scored in any of these assays.
KB-V1 cytotox: kills drug-selected multidrug resistant KB-V1 cells; KB-V1 MDR cells viability, CellTiter-Glo, 72 h; Potency, µM (top dose mostly 46.1 µM), actives largely listed as cytotoxic; 400,000 compounds, 3.4% hits; also: nearly all actives have a fitted effect of over 60% in size
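KB-V1, DMEM (no phenol red) + 10% FBS; cpd pin-transferred, titration series; 72 h, 37 degrees C; CellTiter-Glo, luminescence. Data normalized, curve-fit.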
HT1080NT lethal: kills 2HG-producing HT-1080-NT fibrosarcoma cells. AID 686970. Potency, µM (series often up to 46.1 µM), most hits filed as cytotoxic. HT-1080-NT fibrosarcoma viability, CellTiter-Glo ATP luminescence, 48 h. 360,000 compounds, 1.6% hits;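 also: NT is the 2HG producing partner of a matched IDH1 knockdown line; nearly all actives have a fitted effect of over 55% in size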
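Compounds were tested in concentration-response format on HT-1080-NT cells for 48 hours at 37 degrees C. Cell viability came from CellTiter-Glo luminescence; curves were classified by r2, response magnitude and activity.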
KB-3-1 cytotox: KB-3-1 parental cell cytotoxicity; 400,000 compounds, 1.4% hits; AID 1347075; Potency, µM (top dose mostly 46.1 µM), actives largely listed as cytotoxic; KB-3-1 viability, CellTiter-Glo ATP luminescence, 72 h; also: nearly all actives have a fitted effect of over 60% in size
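72 h, 37 °C compound treatment of KB-3-1 parental cells; CellTiter-Glo added, 10 min, luminescence read. Data corrected against DMSO-only plates and normalized before curve fitting.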
HT1080 IDH1KD tx: toxicity to HT-1080 IDH1 knockdown cells (counter line); HT-1080 IDH1 knockdown viability, ATP luminescence, 48 h; Potency, µM (highest dose often 46.1 µM), most hits filed as cytotoxic; 360,000 compounds, 2% hits; AID 686971
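In this qHTS, HT-1080 cells depleted of IDH1 are exposed for 48 h at 37 °C to compound titrations. Toxicity is scored from CellTiter-Glo luminescence, with DMSO as full viability and medium alone as none.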
Large screens that a line does not name were inactive. Calls follow the shape of the dose curve; as a rule, active = well fitted curve in the direction sought with a large enough effect; inconclusive = small, poorly fitted or top-dose-only effect, or another doubt; inactive = no such curve, though single readings can be large; an effect the other way counts as inactive or inconclusive.

Cc1ccc(C)c(S(=O)(=O)c2cn(Cc3ccccc3)c3cc(F)c(F)cc3c2=O)c1	none (no result: HT1080NT lethal, HT1080 IDH1KD tx)
COCCn1nnnc1C(c1cc2cc(C)cc(C)c2[nH]c1=O)N1CCN(c2ccccc2F)CC1 (stereo unspecified)	KB-V1 cytotox 23µM
OC(CN1CCOCC1)CN(c1ccccc1)c1ccccc1 (stereo unspecified)	KB-V1 cytotox 14.6µM
C(=C\c1ccccc1)/CN1CCN(C(c2nnnn2C2CCCCC2)C2CC2)CC1 (stereo unspecified)	KB-V1 cytotox 18µM, HT1080NT lethal inconclusive, HT1080 IDH1KD tx inconclusive
COc1ccc2c(c1)sc1ncc(C(=O)NCc3cccc(Cl)c3)c(=O)n12	none (no result: HT1080NT lethal, HT1080 IDH1KD tx)
CSc1nc(Nc2ccc(Cl)cc2)c(C#N)c(=O)[nH]1	KB-V1 cytotox 5.2µM, KB-3-1 cytotox 5.2µM
Cc1cc(=O)n2c(C(=O)Nc3ccc(C)c(Cl)c3)c(C(=O)Nc3ccccc3)sc2n1	none (no result: HT1080NT lethal, HT1080 IDH1KD tx)
CSc1ccc(NC(=O)C2(C)CCN2C(=O)Cc2ccc(C(C)(C)C)cc2)cc1 (stereo unspecified)	KB-V1 cytotox 16µM, HT1080NT lethal inconclusive, KB-3-1 cytotox inconclusive, HT1080 IDH1KD tx inconclusive
Oc1c(Cl)cc(Cl)cc1/C=N/NC(=S)NC1CC2C=CC1C2 (stereo unspecified)	HT1080NT lethal inconclusive, KB-3-1 cytotox inconclusive, HT1080 IDH1KD tx 20.6µM
CCOc1ccc(N/C=C/C(=O)c2ccccc2)c([N+](=O)[O-])c1	KB-V1 cytotox inconclusive, HT1080NT lethal inconclusive, KB-3-1 cytotox 16µM, HT1080 IDH1KD tx inconclusive
N#CC1c2ccccc2C=CN1C(=O)c1ccccc1 (stereo unspecified)	HT1080NT lethal inconclusive
O=C(CN1CCC(c2nc3ccccc3s2)CC1)NCc1cccs1	HT1080NT lethal 10µM, HT1080 IDH1KD tx inconclusive
CC(NNC(=S)N1CCN(c2ccccn2)CC1)c1nccc2ccccc12 (stereo unspecified)	KB-V1 cytotox 0.46µM, KB-3-1 cytotox inconclusive, HT1080 IDH1KD tx inconclusive
CCCc1cnc(Nc2nc(C(N)Cc3ccc(OC)cc3)cs2)nc1 (stereo unspecified)	KB-V1 cytotox inconclusive, HT1080NT lethal 21µM, KB-3-1 cytotox inconclusive, HT1080 IDH1KD tx inconclusive
CCc1c(C(=O)NC2CCCCC2)[nH]c(C)c1C(C)=O	KB-V1 cytotox 18µM
CC1=C(C(=O)Nc2ccccc2)C(c2ccccn2)n2nc(SCc3ccccc3)nc2N1 (stereo unspecified)	none (no result: HT1080NT lethal, HT1080 IDH1KD tx)
O=C(Nc1ccc2nc3n(c(=O)c2c1)CCCC3)c1cccc([N+](=O)[O-])c1	KB-V1 cytotox inconclusive
O=C1c2cccc3c([N+](=O)[O-])ccc(c23)C(=O)N1c1ccc(Cl)cn1	HT1080NT lethal 4.5µM, HT1080 IDH1KD tx 1.6µM
N#CC1(Cc2ccccc2Cl)c2ccccc2C=CN1C(=O)c1ccccc1 (stereo unspecified)	KB-V1 cytotox 21µM, KB-3-1 cytotox inconclusive
CN(C)CCNC(=O)c1sc2nc(-c3ccccc3)cc(C(F)(F)F)c2c1N	KB-V1 cytotox inconclusive, HT1080NT lethal 23µM, KB-3-1 cytotox inconclusive, HT1080 IDH1KD tx 18µM
CCOC(=O)C(C)NC(=O)c1c2c(nc3ccccc13)C(=O)N(C1CCCCC1)C2 (stereo unspecified)	none (no result: HT1080NT lethal, HT1080 IDH1KD tx)
Cc1ccc(Sc2ccc(/C=N/O)cc2[N+](=O)[O-])cc1	HT1080NT lethal inconclusive, HT1080 IDH1KD tx inconclusive
Cc1ccc(OCc2cc(C(=O)N3CCCC(C)C3)no2)cn1 (stereo unspecified)	KB-V1 cytotox inconclusive, KB-3-1 cytotox 21µM
Cc1ccc2c(c1)N(CCCC(=O)NCCCN1CCCCC1)C(=O)CO2	none
COc1ccc(Cl)cc1NC(=O)Cn1c(=O)n(CCC(=O)NCc2ccc3c(c2)OCO3)c(=O)c2ccccc21	none (no result: HT1080NT lethal, HT1080 IDH1KD tx)
O=S(=O)(c1ccccc1)n1nc(-c2ccco2)nc1NCc1ccccc1	none (no result: HT1080NT lethal, HT1080 IDH1KD tx)
O=C(CSc1nnc(-c2ccco2)n1-c1ccccc1)N1CCOCC1	KB-V1 cytotox inconclusive
O=C1CC(O)(c2ccccc2)C(c2ccccc2)=C1c1ccccc1 (stereo unspecified)	KB-V1 cytotox 17.8µM, HT1080NT lethal inconclusive, KB-3-1 cytotox inconclusive
Nc1sc(-c2ccccc2)cc1-c1n[nH]c(=S)n1C1CCCCC1	HT1080NT lethal 3.7µM, KB-3-1 cytotox inconclusive, HT1080 IDH1KD tx 1.5µM
Cc1ccc2[nH]c(=O)c(CN(CCc3ccccc3)Cc3nnnn3CC3CCCO3)cc2c1 (stereo unspecified)	KB-V1 cytotox 14.6µM
Cc1ccc(-n2c3c(cc(-c4nc(-c5ccc(Cl)cc5)cs4)c2=O)C(=O)CC(C)(C)C3)cc1C	KB-V1 cytotox inconclusive (no result: HT1080NT lethal, HT1080 IDH1KD tx)
Nc1ncc(-c2nnnn2-c2ccc(Cl)cc2)c(-c2ccc(Cl)cc2)n1	KB-V1 cytotox 6.5µM, HT1080NT lethal 6.5µM, KB-3-1 cytotox 5.2µM, HT1080 IDH1KD tx 7.3µM
CCc1ccccc1NC(=O)CN1C(=O)c2ccccc2Sc2ncccc21	none (no result: HT1080NT lethal, HT1080 IDH1KD tx)
Cc1occc1C(=O)N/N=C/c1ccc(-c2ccccc2)cc1	KB-V1 cytotox 13µM, HT1080NT lethal 9.2µM, KB-3-1 cytotox 21µM, HT1080 IDH1KD tx 6.5µM
O=C(CSCc1cccc(Br)c1)N/N=C/c1ccc2c(c1)OCO2	KB-3-1 cytotox 18µM
O=C(Cn1ncc2c3ccccc3n(Cc3ccccc3F)c2c1=O)NCCCN1CCCC1=O	KB-V1 cytotox inconclusive, KB-3-1 cytotox 6.5µM
CCc1nc(N2CCCCC2)c2oc3ccccc3c2n1	KB-V1 cytotox inconclusive, HT1080NT lethal inconclusive, HT1080 IDH1KD tx inconclusive
COCCNC(=O)c1c(NC(=O)c2cc(=O)c3cc(C)cc(C)c3o2)sc2c1CCCC2	none (no result: HT1080NT lethal, HT1080 IDH1KD tx)
COCCn1c(CN(C)Cc2ccccc2)nc2c1c(=O)n(C)c(=O)n2C	KB-V1 cytotox inconclusive
Cc1ccc(Sc2ncccc2COC(=O)Nc2c(C)cccc2C)cc1	HT1080NT lethal inconclusive, KB-3-1 cytotox 25.9µM, HT1080 IDH1KD tx inconclusive
CCOC(=O)c1c(-c2ccc(OC)cc2)csc1NC(=O)CSc1ccccc1	KB-3-1 cytotox inconclusive
CCOc1ccc(NC(=O)c2cn(C)c(=O)c3cc(OC)c(OC)cc23)cc1	KB-V1 cytotox inconclusive (no result: HT1080NT lethal, HT1080 IDH1KD tx)
CCOc1cc(-c2nc(-c3ccc(-c4ccc(OC)cc4)nc3OC)no2)cc(OCC)c1OCC	none (no result: HT1080NT lethal, HT1080 IDH1KD tx)
c1ccc(C2=NNC(=NCc3ccc4c(c3)OCO4)SC2)cc1	KB-V1 cytotox 23µM
C/C(CC(=O)Nc1ccc(Cl)c(C(F)(F)F)c1)=N\NC(=O)c1ccccc1O	KB-V1 cytotox 18.4µM, HT1080NT lethal inconclusive, KB-3-1 cytotox inconclusive, HT1080 IDH1KD tx inconclusive
COc1ccccc1CNC(=O)C(NS(=O)(=O)c1ccc2c(c1)CCN2C(C)=O)C(C)C (stereo unspecified)	none (no result: HT1080NT lethal, HT1080 IDH1KD tx)
CN(C)S(=O)(=O)N(CC(=O)Nc1ccc(F)c(F)c1)c1ccccc1	KB-V1 cytotox 21µM
CN(C1CCCCC1)S(=O)(=O)c1ccc(NC(=S)NC(=O)c2cccs2)cc1	KB-V1 cytotox inconclusive, HT1080NT lethal 2.5µM, KB-3-1 cytotox inconclusive, HT1080 IDH1KD tx 7.9µM
O=C1CCC[C@@H]2CC(Nc3ccccc3)C[C@@H]3CCN1[C@H]23 (stereo partly specified)	none (no result: HT1080NT lethal, HT1080 IDH1KD tx)
CN(Cc1ccccc1)S(=O)(=O)c1ccc(NC(=S)NC(=O)C2CCCC2)cc1	KB-V1 cytotox 4.1µM, HT1080NT lethal 7.1µM, KB-3-1 cytotox 6.5µM, HT1080 IDH1KD tx 8.9µM
COc1ccc(-n2nc(C(=O)N(C)c3cc(C)ccc3C)c3c4ccccc4n(C)c3c2=O)cc1Cl	none (no result: HT1080NT lethal, HT1080 IDH1KD tx)
O=C(NCCO)C(=O)Nc1c2c(nn1-c1ccc(F)cc1)CSC2	none (no result: HT1080NT lethal, HT1080 IDH1KD tx)
